Values joined by “and” are separate entries in the source; they are usually repeats but may differ in a detail not shown here. Equal values may be shown once. Hit rate of the full screen: of about 5,500 compounds, about 2,000 (36%) were called active. Roughly 18% stayed inconclusive and do not appear here. Cut-off read from the data, not from the text of the source: active = normalized growth mostly below about 0.91 (no sharp cut-off); inconclusive = no clear call, values can overlap the other calls; inactive = mostly above about 0.92. Some of the results follow.
Test: chemical genetic growth profiling, strain panel (AID 1159580);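 note: tested at 20 µM; growth read once vehicle control cultures reached saturation at 30 °C; 1 = growth at the plate median or of vehicle wells; lower values mean less growth of the strain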
Conditions: S. cerevisiae deletion strains, growth OD

Measured: normalized growth

Oc1ccc2c(c1)OCC1(O)Cc3cc(O)c(O)cc3C21 (stereo unspecified)
inactive: locus YAL021C, strain ccr4, stronger effect = lower value 1.03 | locus YAL026C, strain drs2, stronger effect = lower value 1.03 | locus YAL030W, strain snc1, stronger effect = lower value 1.02 | locus YBL061C, strain skt5, stronger effect = lower value 1.03 | locus YBR009C, strain hhf1, stronger effect = lower value 1.01 | locus YBR021W, strain FUR4, stronger effect = lower value 1.04 | locus YBR023C, strain chs3, stronger effect = lower value 1.03 | locus YBR171W, strain sec66, stronger effect = lower value 1.04 | locus YBR229C, strain ROT2, stronger effect = lower value 1.01 | locus YBR231C, strain swc5, stronger effect = lower value 1.01 | locus YBR279W, strain paf1, stronger effect = lower value 1.02 | locus YCL011C, strain gbp2, stronger effect = lower value 1.03 | locus YCL016C, strain dcc1, stronger effect = lower value 1.03 | locus YCL029C, strain bik1, stronger effect = lower value 1.01 | locus YCL061C, strain MRC1, stronger effect = lower value 1.02 | locus YCL069W, strain vba3, stronger effect = lower value 1.03 | locus YCR088W, strain abp1, stronger effect = lower value 1.02 | locus YDL005C, strain med2, stronger effect = lower value 1.03 | locus YDL035C, strain GPR1, stronger effect = lower value 1.03 | locus YDL040C, strain nat1, stronger effect = lower value 1.02 | locus YDL074C, strain BRE1, stronger effect = lower value 0.936 | locus YDL101C, strain DUN1, stronger effect = lower value 0.958 | locus YDL185W, strain tfp1, stronger effect = lower value 0.964 | locus YDL192W, strain arf1, stronger effect = lower value 1.01 | locus YDR001C, strain nth1, stronger effect = lower value 1.03 | locus YDR069C, strain doa4, stronger effect = lower value 1.01 | locus YDR101C, strain arx1, stronger effect = lower value 1.07 | locus YDR137W, strain rgp1, stronger effect = lower value 1.15 | locus YDR150W, strain NUM1, stronger effect = lower value 1 | locus YDR159W, strain sac3, stronger effect = lower value 1.05 | locus YDR162C, strain NBP2, stronger effect = lower value 0.976 | locus YDR195W, strain ref2 1.02 | locus YDR297W, strain sur2, stronger effect = lower value 1.02 | locus YDR318W, strain mcm21, stronger effect = lower value 0.98 | locus YDR334W, strain swr1, stronger effect = lower value 1.03 | locus YDR335W, strain msn5, stronger effect = lower value 1.01 | locus YDR388W, stronger effect = lower value 0.978 | locus YDR392W, strain spt3, stronger effect = lower value 1.03 | locus YDR502C, strain sam2, stronger effect = lower value 0.996 | locus YEL003W, strain gim4, stronger effect = lower value 1.02 | locus YEL037C, strain rad23, stronger effect = lower value 1.02 | locus YEL061C, strain CIN8 (second series), stronger effect = lower value 1.04 | locus YER015W, strain faa2, stronger effect = lower value 1.01 | locus YER016W, strain bim1, stronger effect = lower value 1.03 | locus YER110C, stronger effect = lower value 0.996 | locus YER111C, strain swi4, stronger effect = lower value 1.03 | locus YER155C, strain BEM2 (second series), stronger effect = lower value 1.03 | locus YER155C, strain BEM2, stronger effect = lower value 1.04 | locus YER167W, strain BCK2, stronger effect = lower value 1.04 | locus YFR010W, strain ubp6, stronger effect = lower value 1.02 | locus YGL078C, strain dbp3, stronger effect = lower value 0.986 | locus YGL086W, strain mad1, stronger effect = lower value 0.996 | locus YGL167C, strain pmr1, stronger effect = lower value 1.02 | locus YGL173C, strain kem1, stronger effect = lower value 1.03 | locus YGL227W, strain vid30, stronger effect = lower value 1.04 | locus YGL240W, strain doc1, stronger effect = lower value 1.02 | locus YGL248W, strain PDE1, stronger effect = lower value 0.989 | locus YGL253W, strain hxk2, stronger effect = lower value 1.02 | locus YGR078C, strain PAC10, stronger effect = lower value 0.977 | locus YGR135W, strain pre9, stronger effect = lower value 0.945 | locus YGR229C, strain SMI1, stronger effect = lower value 0.968 | locus YGR252W, strain gcn5, stronger effect = lower value 1.06 | locus YHR013C, strain ard1, stronger effect = lower value 1.07 | locus YHR027C, strain rpn1, stronger effect = lower value 1.02 | locus YHR030C, strain SLT2, stronger effect = lower value 0.995 | locus YHR079C, strain IRE1 (second series), stronger effect = lower value 0.993 | locus YHR079C, strain IRE1, stronger effect = lower value 0.992 | locus YHR094C, strain hxt1, stronger effect = lower value 1 | locus YHR129C, strain ARP1, stronger effect = lower value 0.98 | locus YHR142W, strain chs7, stronger effect = lower value 1.05 | locus YHR200W, strain rpn10, stronger effect = lower value 1.01 | locus YIL066C, strain RNR3, stronger effect = lower value 1.03 | locus YIL073C, strain SPO22, stronger effect = lower value 0.964 | locus YIL125W, strain kgd1, stronger effect = lower value 1.01 | locus YIR030C, strain dcg1, stronger effect = lower value 1 | locus YJL092W, strain hpr5, stronger effect = lower value 1.03 | locus YJL095W, strain BCK1 (second series), stronger effect = lower value 1.02 | locus YJL095W, strain BCK1, stronger effect = lower value 0.88 and 0.999 | locus YJL115W, strain asf1, stronger effect = lower value 1.04 | locus YJL129C, strain trk1, stronger effect = lower value 1.09 | locus YJL134W, strain LCB3, stronger effect = lower value 1.01 | locus YJL154C, strain vps35, stronger effect = lower value 1.03 | locus YJL164C, strain tpk1, stronger effect = lower value 1.03 | locus YJL166W, strain qcr8, stronger effect = lower value 1.02 | locus YJL168C, strain set2, stronger effect = lower value 0.983 | locus YJL187C, strain SWE1 (second series), stronger effect = lower value 0.922

Source: PubChem BioAssay AID1159580 (chemical genetic matrix, 2015)
